# Assay results as given in PubChem BioAssay (EPA / NIEHS).
# Calls of active or inactive are those of the source. Rule for the calls: active = hit-call score of the fitted dose curve at least 0.9, where 1 is the maximum; inactive = score below 0.9.
# Read-out: Monocyte Chemoattractant Protein-1 (MCP1), CCL2 (gene 6347)
# Test: BSK_3C_MCP1: BioMAP Diversity Plus: 3C Assay for Monocyte Chemoattractant Protein-1 (MCP1) Biomarker Activity (AID 2283017)
# Conditions: primary human endothelial cells (HUVEC); actives raise or lower the signal
# Procedure: BSK_3C is a cell-based, multiplexed-readout assay that uses umbilical vein endothelium, a human vascular primary cell, with measurements taken at 24 hours after chemical dosing in a 96-well plate.BSK_3C_MCP1 is an assay component measured in the BSK_3C assay. It measures MCP-1 antibody related to regulation of gene expression using ELISA technology.Data from the assay component BSK_3C_MCP1 was analyzed into 1 assay endpoint. This assay endpoint, BSK_3C_MCP1, was analyzed with bidirectional fitting relative to DMSO as the negative control and baseline of activity. Using a type of binding reporter, gain or loss-of-signal activity can be used to understand changes in the signaling as they relate to the gene CCL2. Furthermore, this assay endpoint can be referred to as a primary readout, because this assay has produced multiple assay endpoints where this one serves a signaling function. To generalize the intended target to other relatable targets, this assay endpoint is annotated to the cytokine intended target family, where the subfamily is chemotactic factor.
# The levels of cell surface (or secreted, indicated by the prefix "s") biomarker endpoints were measured by ELISA. Overt cytotoxicity to cells in confluent adherent cultures (all systems other than the BT system) was assessed by measuring total protein levels using sulforhodamine B (SRB) staining in parallel cultures at the time of biomarker measurements, indicated as SRB endpoints. For proliferation assays for adherent cell types, individual cell types are cultured at sub-confluence and relative cell numbers quantified by SRB staining at time points optimized for each system (48 h: 3C and CASM3C systems; 72 h: BT and HDF3CGF systems; 96 h: SAg system). SRB was performed by staining cells with 0.1% SRB after fixation with 10% TCA and reading wells at 560 nm.Viability and proliferation of PBMC (T cells) was quantified by Alamar Blue reduction for the SAg and BT systems. For PBMC viability (referred to as PBMC Cytotoxicity within the assay endpoint names), cells were plated (75,000/well in a 96-well plate) and then chemical samples added for 1 h before addition of activators, SEB and TSST-1 (20 ng/mL final concentration each). Cells were incubated for 90 h. Then, Alamar Blue (20 uL/well) (Invitrogen, Cat DAL1100) was added for 6 h, and the plates were read with a fluorescence microplate reader at 546/580 nm (excitation/emission). For PBMC proliferation, cells were plated and activated as above but incubated for only 16 h prior to addition of Alamar Blue. Plates were read after 6 h.
Compound,outcome,AC50
CNC(=O)/C=C(\C)OP(=O)(OC)OC,inactive,
O=[N+]([O-])c1c(Cl)c(Cl)c(Cl)c(Cl)c1Cl,inactive,
O=S1OCC2C(CO1)C1(Cl)C(Cl)=C(Cl)C2(Cl)C1(Cl)Cl (stereo not given),,30.3 µM (active)
C[C@H]1[C@H](c2ccc(Cl)cc2)SC(=O)N1C(=O)NC1CCCCC1,,20 µM (active)
CCC(C)(NC(=O)c1cc(Cl)c(C)c(Cl)c1)C(=O)CCl (stereo not given),,21.1 µM (active)
CNC(=O)Oc1ccccc1OC(C)C,inactive,
CC(C)N(C(=O)COc1nnc(C(F)(F)F)s1)c1ccc(F)cc1,inactive,
Cc1cc(C)nc(NC(=O)NS(=O)(=O)c2ccccc2C(=O)OC2COC2)n1,inactive,
COP(=O)(OC)OC=C(Cl)Cl,inactive,
CCOc1nc(NC)nc(NC(=O)NS(=O)(=O)c2ccccc2C(=O)OC)n1,inactive,
COc1cc(OC)nc(NC(=O)NS(=O)(=O)c2cc(NC=O)ccc2C(=O)N(C)C)n1,inactive,
Cc1[nH]c(=O)n(C(C)(C)C)c(=O)c1Cl,inactive,
COC(=O)c1ccccc1CS(=O)(=O)NC(=O)Nc1nc(OC)cc(OC)n1,inactive,
O=C(NC(=O)c1c(F)cccc1F)Nc1ccc(OC(F)(F)C(F)OC(F)(F)F)c(Cl)c1 (stereo not given),inactive,
O=C(Nc1ccccc1)Nc1cnns1,inactive,
O=C(O)C(F)(F)C(F)(F)C(F)(F)C(F)(F)C(F)(F)C(F)(F)C(F)(F)F,inactive,
O=C(O)COc1ccc(Cl)cc1Cl,inactive,
OCCOc1ccccc1,inactive,
CCC(C)(C)C(=O)OC1=C(c2ccc(Cl)cc2Cl)C(=O)OC12CCCCC2,,29.4 µM (active)
O=[N+]([O-])/N=C1\NCCN1Cc1ccc(Cl)nc1,inactive,

Compound,outcome,AC50
CC(C)(C)C(O)/C(=C\c1ccc(Cl)cc1Cl)n1cncn1 (stereo not given),,30.9 µM (active)
N#CN,inactive,
COc1nn(CSP(=S)(OC)OC)c(=O)s1,inactive,
COP(=S)(OC)Oc1ccc([N+](=O)[O-])cc1,,33.8 µM (active)
CC1(c2ccc(Oc3ccccc3)cc2)OC(=O)N(Nc2ccccc2)C1=O (stereo not given),,33.3 µM (active)
CCC(C)Nc1c([N+](=O)[O-])cc(C(C)(C)C)cc1[N+](=O)[O-] (stereo not given),,31.3 µM (active)
CC[C@H](C)[C@H]1O[C@]2(C=C[C@@H]1C)C[C@@H]1C[C@@H](C/C=C(\C)[C@@H](O[C@H]3C[C@H](OC)[C@@H](O[C@H]4C[C@H](OC)[C@@H](O)[C@H](C)O4)[C@H](C)O3)[C@@H](C)/C=C/C=C3\CO[C@@H]4[C@H](O)C(C)=C[C@@H](C(=O)O1)[C@]34O)O2 (tested in a mixture with another compound),,6.9 µM (active)
O=C(O)CCCOc1ccc(Cl)cc1Cl,inactive,
CC(C)(C)C(O)C(Oc1ccc(Cl)cc1)n1cncn1 (stereo not given),inactive,
O=S(=O)(O)C(F)(F)C(F)(F)C(F)(F)C(F)(F)C(F)(F)C(F)(F)C(F)(F)C(F)(F)F,inactive,
O=C1c2ccccc2C(=O)N1SC(Cl)(Cl)Cl,inactive,
CCCN(CCOc1c(Cl)cc(Cl)cc1Cl)C(=O)n1ccnc1,inactive,
N#Cc1c(Cl)c(Cl)c(Cl)c(C#N)c1Cl,,1.98 µM (active)
CCOCN(C(=O)CCl)c1c(C)cccc1CC,inactive,
COP(=S)(OC)Oc1ccc(SC)c(C)c1,inactive,
CCOC1Oc2ccc(OS(C)(=O)=O)cc2C1(C)C (stereo not given),,24.8 µM (active)
Clc1ccccc1-c1nnc(-c2ccccc2Cl)nn1,inactive,
ClC1C(Cl)C(Cl)C(Cl)C(Cl)C1Cl (stereo not given),inactive,
[2H]C1([2H])[n+]2ccccc2-c2cccc[n+]2C1([2H])[2H],inactive,
CNC(=O)Oc1cccc(N=CN(C)C)c1,inactive,
